In the library only some 12% were active in any assay of this set; here they are far more common.
SARS PLP yeast – blocks SARS-CoV papain-like protease in a yeast assay; S. cerevisiae expressing SARS-CoV PLpro, growth rescue; actives 0.19% (n = 330,000); Potency, µM (series often up to 32.9 µM), without a hit: at the highest dose activity, positive = growth rescue, actives largely listed as activators; calls by dose curve; note: 0% is about no effect; nearly all actives have a fitted effect of over 55% in size
Pf growth 96h – P. falciparum growth inhibition at 96 hours. Potency, µM (titrated, usually from 28.7 µM), for the others: at the top dose activity change, negative = inhibition, most hits filed as inhibitors. P. falciparum luciferase reporter growth, 96 h. AID 504834. actives 6.9% (n = 320,000); note: % is set by controls: 0 for no effect and ±100 for the full control effect
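Two parasite generations (96 h, 37 C, 5% CO2) of compound exposure in infected erythrocytes (0.05% parasitemia, 2% hematocrit). Luciferase-reporter P. falciparum; decreased luminescence indicates inhibited growth, aimed at apicoplast-acting delayed death.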
HCV inhibitor – HCV inhibition; Huh7.5.1 HCVcc-Cre infection, luciferase reporter, 44 h; actives 3.4% (n = 340,000); AID 651820; Potency, µM (highest dose often 41.8 µM), inactives show at the top dose activity change, negative = inhibition, actives largely listed as inhibitors; note: % is set by controls: 0 for no effect and ±100 for the full control effect
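After 44 h co-culture of compound, cells and HCVcc-Cre (~0.5 moi), substrate is added for 15 min at room temperature and luciferase measured over 15 sec. Cells were seeded at 1,000/well and pre-cultured 4 h.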
AMA1 RON2 block – AMA1-RON2 (P. falciparum) interaction inhibition | AlphaScreen AMA1-biotinylated RON2 peptide binding | Potency, µM (highest dose often 58.2 µM), for the others: top-dose activity change, negative = inhibition, most hits filed as inhibitors | actives 0.2% (n = 360,000) | AID 720542;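 note: 0% = vehicle wells and -100% = peptide control; nearly all actives have a fitted effect of over 45% in size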
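AMA1 (3D7) with his tag at 25 nM final met compounds first, then biotinylated RON2 peptide at 25 nM; detection used donor plus acceptor beads, 10 µg/mL apiece, read by AlphaScreen after 30 min at room temperature.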
NS1 inh – influenza NS1 inhibition; AID 2326; actives 0.4% (n = 270,000); Potency, µM (highest dose often 46.1 µM), without a hit: top-dose activity, positive = more growth; calls by dose curve; note: actives are rising curves; nearly all actives have a fitted effect of over 50% in size
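Read-out: OD600 growth recovery of NS1-expressing budding yeast. Cells grown overnight at 30C in -URA glucose medium, washed, resuspended and diluted 1:100 in 2% galactose assay medium, pH 6.0. Same strain lacking NS1 served as positive control.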
Pf growth 48h – P. falciparum growth inhibition at 48 hours (one generation); P. falciparum luciferase growth in erythrocytes, 48 h; Potency, µM (doses to about 28.7 µM), for the others: at the top dose activity change, negative = inhibition, most hits filed as inhibitors; actives 5.9% (n = 310,000); note: % is set by controls: 0 for no effect and ±100 for the full control effect
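Compounds are pin-transferred into medium, infected erythrocytes (2% hematocrit, 0.1% parasitemia final) are added, and plates sit one parasite generation at 37 C in 5% CO2. Detection reagent is then added and luminescence measured.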
* = called active by the depositor; i = inactive; ? = inconclusive; / = not tested or not shown. Unless noted, calls come from the whole dose curve; as a rule, active = well fitted curve in the direction sought with a large enough effect; inconclusive = small, poorly fitted or top-dose-only effect, or another doubt; inactive = no such curve, though single readings can be large; an effect the other way counts as inactive or inconclusive. Potency is the fitted concentration of half-maximal effect.

SMILES	SARS PLP yeast	Pf growth 96h	HCV inhibitor	AMA1 RON2 block	NS1 inh	Pf growth 48h
COc1ccccc1C(=O)Nc1nc(-c2ccc(S(=O)(=O)N3CCOCC3)cc2)cs1	-2%	?	3.5µM*	-22%	?	/
COc1ccc(-c2csc(NC(=O)c3c(C)noc3C)n2)cc1	-12%	32%	?	13%	/	-3%
CC(C)CCN1CCN(Cc2ccsc2)CC1CCO (configuration not stated)	0%	13µM*	13%	6%	1%	6%
Clc1ccccc1-c1nnc2n1-c1ccccc1SC2	-2%	?	-6%	1%	2%	?
CC(=O)Nc1ccc2c(c1)C(C)(C)C(C)N2C (configuration not stated)	-1%	10µM*	-20%	-3%	-6%	-8%
FC(F)(F)c1nc(-c2ccncc2)ncc1-c1nnnn1-c1ccccc1	0%	?	-13%	7%	-24%	?
Cc1ccc(CNC(=O)Cn2c(=O)c3sccc3n(Cc3ccc([N+](=O)[O-])cc3)c2=O)cc1	-8%	26%	13%	1%	?	2%
O[C@H]1CN(CC2CCCCC2)[C@@H](c2ccc(Cl)cc2)C[C@@H]1n1cc(-c2ccc(F)cc2)nn1	/	/	/	-6%	/	/
CCCCCCSc1ccc(-c2nc3cnccn3c2NCCCC)cc1	2%	/	16%	28%	/	/
CCOc1ccc(C(=O)N[C@H](C(=O)Nc2cccc(S(=O)(=O)N3CCCCC3)c2)C(C)C)cc1	1%	10µM*	?	7%	12%	?
CNC(=O)COC(=O)c1ccccc1Nc1ccccc1	0%	18%	9%	0%	-5%	0%
CCc1cc2c(=O)c(-c3nc(C)cs3)c(CCCC(=O)O)oc2cc1O	0%	9.3µM*	5%	-1%	-5%	3%
CCOC(=O)c1nc(C)nc(Sc2n[nH]c(-c3cc(C(F)(F)F)cc(C(F)(F)F)c3)n2)c1C	-3%	-3%	-12%	-12%	-5%	0%
Cc1ccc(/C=C/C(=O)NC(=S)Nc2ccccc2C(=O)NC2CCCCC2)cc1	3%	?	-20%	13%	4%	?
Clc1ccc(OCCCCCN2CCCC2)c(Br)c1	-14%	?	10µM*	-3%	-5%	-58%
CC[n+]1c(/C=C/Nc2ccccc2)sc2ccccc21	-7%	-85%	0%	42%	2%	?
O=C(O)CNS(=O)(=O)c1ccc(F)cc1	-1%	?	0%	-3%	-6%	10%
CCCn1c(C(O)c2cccc(OC)c2)nc2ccccc21 (configuration not stated)	2%	-11%	20%	0%	10%	?
COC(=O)CN(C#N)c1nc(N(C)C)nc(N(C)C)n1	-5%	4.1µM*	-21%	10%	/	-7%
CC(=O)Nc1ccc(N2C(C(C)=O)=NN(c3ccc(Cl)cc3)C2c2sccc2C)cc1 (configuration not stated)	-7%	?	?	-6%	-10%	9.3µM*
Cc1cccc(NC(=O)c2cc(S(=O)(=O)N(C)c3ccc(F)cc3)ccc2Cl)n1	/	0.37µM*	-28%	-1%	/	0.33µM*
COc1cc(S(=O)(=O)N2CCCCC2)ccc1NC(=O)c1ccc(F)cc1	-2%	10µM*	22%	-15%	2%	8%
COc1ccc(OC)c(NS(=O)(=O)c2ccc3c(c2)n(C)c(=O)n3C)c1	-4%	/	-13%	-6%	-9%	-10%
CCc1nnc(SCC(=O)Nc2ccc3c(c2)OCO3)o1	-10%	13%	3%	4%	5%	16%
CS(=O)(=O)N1CCN(Cc2ccccc2C(F)(F)F)CC1	0%	-10%	-2%	-7%	6%	-3%
SMILES	SARS PLP yeast	Pf growth 96h	HCV inhibitor	AMA1 RON2 block	NS1 inh	Pf growth 48h
Oc1ccc(N=Nc2cccc(C(F)(F)F)c2)cc1C=Nc1ccc(N2CCOCC2)cc1	0%	3.3µM*	0%	-23%	11%	?
O=c1[nH]c2cc3c(cc2cc1CN(Cc1cccs1)Cc1nnnn1Cc1ccco1)OCCO3	12%	12µM*	-3%	-8%	14%	?
OCc1cn(-c2ccccc2)nc1-c1ccco1	-6%	77%	-11%	-7%	-9%	/
CN(C)CCNCCN	/	/	/	/	0%	/
Cc1cc(CNC(=O)CC2C(=O)NCCN2Cc2ccccc2)nn1C (configuration not stated)	-2%	?	3%	57%	-1%	-9%
O=C(CCN1CCN(c2ccccc2)CC1)Nc1ccc(Cl)cc1	-9%	3.7µM*	1%	-25%	-5%	-5%
COc1cc(C(=O)N/N=C/c2ccc3c(c2)c2ccccc2n3C)ccc1O	0%	9.3µM*	?	9%	-9%	4.7µM*
CCN(CC)S(=O)(=O)c1ccc2c(c1)NC(=O)C1CCCN21 (configuration not stated)	5%	19%	-2%	-12%	7%	?
COc1ccc(CN(C)CC(O)COc2ccc(C(=O)c3ccccc3)cc2)c(OC)c1OC (configuration not stated)	4%	?	?	1%	-9%	?
CN(C)S(=O)(=O)c1ccc(N2CCCC2)c(C(=O)NCC2COc3ccccc3O2)c1 (configuration not stated)	-2%	-23%	-17%	0%	/	?
NC(=O)c1ncn(C2OC(CO)C(O)C2O)n1 (configuration not stated)	/	12µM*	/	/	/	?
NC(=O)C(=O)NCCCN1CCOCC1	1%	?	5%	-1%	0%	20%
Cc1cc(C)c(C(O)c2ncc(-c3ccccc3Cl)[nH]2)c(C)c1 (configuration not stated)	/	/	/	3%	/	/
COc1ccc(/C=C/C(O)=C2/C(=O)N(C)C3(C)CC2c2ccccc2O3)cc1 (configuration not stated)	-6%	0%	-17%	-2%	-10%	13µM*
Cc1ccc(N(C(=O)c2snc(C(N)=O)c2N)C(C(=O)NCCC(C)C)c2ccco2)cc1 (configuration not stated)	0%	?	32µM*	-7%	/	-25%
CCN(CC(=O)NCc1ccc(Cl)cc1)C(=O)C1CCN(S(=O)(=O)c2ccc(OC)c(OC)c2)CC1	-2%	0%	10%	42%	/	-4%
CCc1ccc(C2=NN(CCC(=O)NC3CCCCCC3)C(=O)CC2)cc1	-1%	10µM*	11%	-3%	-19%	?
O=C1N[C@@H](Cc2ccccc2)C(=O)N2[C@H]1C[C@]1([C@]34C[C@H]5C(=O)N[C@@H](Cc6ccccc6)C(=O)N5[C@H]3N(S(=O)(=O)c3ccccc3)c3ccccc34)c3ccccc3N(S(=O)(=O)c3ccccc3)[C@H]21	-2%	0.74µM*	?	-4%	/	1.5µM*
